Experiment [1] can be described thus: Cell Viability - N2a (AID 540).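 Also: plate controls were DMSO alone for no effect and tamoxifen control for full effect; nearly all actives have a fitted effect of over 45% in size.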 Particulars: N2a mouse neuroblastoma cell viability; activity change, negative = cytotoxicity: at 92.2 µM (top of the series). An outline of the steps:
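Mouse neuroblastoma N2a cells, 1500/well, exposed to compounds 40 h at 37 °C in complete medium. Viability measured as cellular ATP by CellTiter-Glo luminescence; AC50 from Hill fits of concentration-response.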

Experiment [2] in a line: Cell Viability - SH-SY5Y (AID 544).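 Also: 0% = DMSO alone and -100% = 100 µM tamoxifen; nearly all actives have a fitted effect of over 55% in size.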 The conditions noted are these: SH-SY5Y neuroblastoma cell viability; viability change, negative = cytotoxic: at 92.2 µM (top of the series). An outline of the steps:
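SH-SY5Y human neuroblastoma cells (1500/well) incubated 5 h, then compound-treated 40 h at 37 °C in complete medium. Viability read as intracellular ATP by CellTiter-Glo luminescence after 20 min; AC50 from Hill-equation fits of qHTS concentration-response.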

Experiment [3] is described as follows: Cell Viability - Renal Proximal Tubule (AID 545).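 Also: 0% = DMSO only and -100% = 100 µM tamoxifen; nearly all actives have a fitted effect of over 40% in size.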 An outline of the steps: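 Viability taken as intracellular ATP (CellTiter-Glo luminescence) after 40 hr, 37 °C compound treatment of primary proximal tubule cells from rat kidney, 1000 cells/well; Hill-equation fits of qHTS concentration-response data gave AC50.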
Experiment [4] deals with Cytochrome P450 3A4 (Homo sapiens) (UniProt P08684). Description: qHTS Assay for Inhibitors and Substrates of Cytochrome P450 3A4 (AID 884). Also: nearly all actives have a fitted effect of over 50% in size. Also: potency is read from the fitted curve at half-maximal effect. An outline of the steps:
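20 nM human CYP3A4 with 25 uM Luciferin-PPXE (at KM) in 200 mM KPO4, preincubated 10 min with compound; NADPH regeneration started a 60 min RT reaction. Luciferin detected by luminescence, normalized to 57 uM ketoconazole as full inhibition.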
(In general: In qHTS, concentration-response curves come from the screen itself.)

Experiment [5] can be described thus: Cell Viability - LYMP2-001 (AID 921).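 Also: 0% = DMSO only and full inhibition = tetraoctylammonium bromide control wells; nearly all actives have a fitted effect of over 70% in size.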 An outline of the steps:
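Cellular ATP loss read by luciferase luminescence after 24 h compound exposure at 37 C in complete medium. LYMP2-001 lymphoblastoid cells, 2500/well; qHTS concentration-response data fitted with Hill equation for AC50.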

Experiment [6] can be described thus: Cell Viability - LYMP2-003 (AID 965).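 Also: cells exposed to compounds for 24 h before reading; 0% = DMSO only and full effect = 92 µM tetraoctylammonium bromide; nearly all actives have a fitted effect of over 50% in size.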 An outline of the steps:
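CellTiter-Glo luminescence quantified ATP loss after 24 h compound treatment of LYMP2-003 lymphoblastoid cells at 37 C. Titration series were fitted with the standard Hill equation to give AC50.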

Experiment [7] can be described thus: Cell Viability - LYMP2-015 (AID 971).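 Also: 0% = DMSO only and full effect = 92 µM tetraoctylammonium bromide; nearly all actives have a fitted effect of over 55% in size.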 An outline of the steps:
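LYMP2-015 human lymphoblastoid cells (2500/well) in complete medium, compound-treated 24 h at 37 C; viability read as cellular ATP by CellTiter-Glo luminescence after 30 min at room temperature. AC50 from Hill-equation fits of qHTS concentration-response data.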

Experiment [8] in a line: Cell Viability - LYMP2-019 (AID 973).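 Also: 0% = DMSO alone and full effect = 92 µM tetraoctylammonium bromide; nearly all actives have a fitted effect of over 55% in size.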 An outline of the steps:
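Human lymphoblastoid LYMP2-019 cells (2500/well) preincubated 5 h at 37 C, then treated 24 h at 37 C in complete medium. Viability by CellTiter-Glo ATP luminescence after 30 min at room temperature; AC50 from Hill fits.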

Experiment [9] is described as follows: Cell Viability - LYMP2-002 (AID 977).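 Also: plate controls were DMSO only for no effect and 92 µM tetraoctylammonium bromide for full effect.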 An outline of the steps: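 Luminescent ATP readout (CellTiter-Glo, 30 min room temperature) after 24 h compound exposure at 37 C of a human lymphoblastoid line, 2500 cells/well. AC50 values derived by standard Hill fitting of qHTS concentration-response data.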
The nature of experiment [10]: Cell Viability - LYMP2-008 (AID 980). Also: % is scaled to controls: 0 for no effect and ±100 for the full control effect; nearly all actives have a fitted effect of over 60% in size. An outline of the steps: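 LYMP2-008 lymphoblastoid cells (2500/well) plated 5 h, then treated 24 h at 37 C in complete medium. Viability read as intracellular ATP by CellTiter-Glo luminescence after 30 min at room temperature; AC50 from Hill fits.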
A short description of experiment [11]: Cell Viability - LYMP2-010 (AID 981). Also: % is scaled to controls: 0 for no effect and ±100 for the full control effect; nearly all actives have a fitted effect of over 55% in size. An outline of the steps:
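Human lymphoblastoid LYMP2-010 cells (2500/well) treated 24 h at 37 C in complete medium; viability read as intracellular ATP by CellTiter-Glo luminescence. AC50 from Hill fits of concentration-response data; tetraoctylammonium bromide positive control.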

Experiment [12] in a line: Cell Viability - LYMP2-012 (AID 982).
Experiment [13] can be described thus: Cell Viability - LYMP2-020 (AID 986). An outline of the steps:
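Human lymphoblastoid LYMP2-020 cells (2500/well) preincubated 5 h at 37 C, then treated 24 h at 37 C. Viability measured as intracellular ATP by CellTiter-Glo luminescence after 30 min at room temperature; AC50 from Hill fits.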

A short description of experiment [14]: Cell Viability - LYMP2-022 (AID 987). An outline of the steps:
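LYMP2-022 lymphoblastoid cells (2500/well, complete medium) were treated with compounds for 24 hours at 37 C; intracellular ATP was then read by CellTiter-Glo luminescence after 30 min at room temperature. AC50 values were derived from Hill-equation fits.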

Experiment [15] is described as follows: Cell Viability - LYMP1-002 - Assay at 40 hr (AID 994).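 Also: 0% = DMSO only and full inhibition = 92 µM tetraoctylammonium bromide; nearly all actives have a fitted effect of over 60% in size.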 An outline of the steps: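 LYMP1-002 human lymphoblastoid cells (2500/well, complete medium) were treated with compounds for 40 hr at 37 C. Intracellular ATP was measured by CellTiter-Glo luminescence, and AC50 values came from Hill-equation fits of concentration-response data; tetraoctylammonium bromide was the positive control.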

A short description of experiment [16]: qHTS assay for small molecule agonists of retinoid X receptor alpha signaling (AID 588544). Particulars: HEK293T RXRa-UAS-bla, beta-lactamase reporter, 18 h; 530 nm emission.
Experiment [17] is described as follows: qHTS assay for small molecule antagonists of retinoid X receptor alpha signaling (AID 588546; active = well fitted inhibition curve with a large enough effect in the signal ratio, with a control signal flat, not every such curve was filed as active; the % refers to the signal ratio;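 also: cells stimulated with 9-cis-retinoic acid as agonist; % is scaled to controls: 0 for no effect and ±100 for the full control effect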). The conditions noted are these: HEK293T RXRa-UAS-bla, beta-lactamase ratio, antagonist mode; measured here: W530 green channel, cytotoxicity proxy. An outline of the steps: (§1)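 Beta-lactamase reporter inhibition, read as CCF4 fluorescence ratio (ex 405, em 460/530 nm) after 2 h at RT. HEK293T UAS-bla cells, 2500/well, were stimulated with 9-cis-RA at 500 or 100 nM final alongside test compound for 18 h at 37 C.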

For experiment [18], the target named is Retinoic acid receptor RXR-alpha (Homo sapiens) (UniProt P19793). The experiment is described as above. The conditions noted are these: HEK293T RXRa-UAS-bla, beta-lactamase ratio, antagonist mode. An outline of the steps: as §1
Chain of Retinoic acid receptor RXR-alpha (Homo sapiens) (P19793 whole entry, looked up): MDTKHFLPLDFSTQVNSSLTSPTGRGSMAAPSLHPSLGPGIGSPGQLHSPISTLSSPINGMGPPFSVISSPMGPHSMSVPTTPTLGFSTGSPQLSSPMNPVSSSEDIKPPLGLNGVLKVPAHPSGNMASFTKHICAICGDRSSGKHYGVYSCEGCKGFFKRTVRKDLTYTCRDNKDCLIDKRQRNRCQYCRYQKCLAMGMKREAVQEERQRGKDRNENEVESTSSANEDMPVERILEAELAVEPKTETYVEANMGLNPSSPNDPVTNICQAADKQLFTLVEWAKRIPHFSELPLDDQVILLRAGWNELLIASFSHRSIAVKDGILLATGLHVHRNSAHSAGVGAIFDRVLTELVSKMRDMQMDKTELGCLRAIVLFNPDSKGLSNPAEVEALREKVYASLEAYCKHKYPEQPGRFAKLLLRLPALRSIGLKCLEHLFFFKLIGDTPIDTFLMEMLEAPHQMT
For experiment [19], the target named is Tumor necrosis factor (Homo sapiens) (UniProt P01375). As to the kind of experiment: qHTS assay to identify small molecules that stimulate Tumor Necrosis Factor-alpha (TNF-alpha) secretion (AID 651757; active = well fitted curve in the direction sought with a large enough effect in the signal ratio; the % refers to the signal ratio; also: 0% is about no effect). An outline of the steps:
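THP-1 cells (3000/well) exposed to compounds 17 hrs at 37 C. Secreted TNF-alpha detected by HTRF with cryptate- and XL665-labeled anti-TNF-alpha antibodies after 3 hr at room temperature.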

The nature of experiment [20]: qHTS assay for small molecule antagonists of the retinoid-related orphan receptor gamma (ROR-gamma) signaling pathway - cell viability counter screen (AID 720652; active = well fitted curve in the direction sought with a large enough effect in the repeat runs; an effect the other way counts as inactive or inconclusive;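 also: CHO reporter cells with doxycycline-induced ROR-gamma expression; compound exposure lasted 16 hr before ATP read; % is scaled to controls: 0 for no effect and ±100 for the full control effect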). An outline of the steps:
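CHO cells carrying TET-inducible ROR and RORE-luciferase reporter, plated 5 hr, then dosed with compound plus doxycycline. After 16 hr at 37 C, viability read as intracellular ATP by CellTiter-Glo luminescence.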

Molecules are shown by their SMILES. Several values for one entry are separate records, joined by “and”; a condition that tells them apart may be missing. Equal values may be shown once. Records with an inconclusive call do not appear. Activity calls are given as the source filed them. Unless noted, calls follow the shape of the dose curve; as a rule, active = well fitted curve in the direction sought with a large enough effect; inconclusive = small, poorly fitted or top-dose-only effect, or another doubt; inactive = no such curve, though single readings can be large; an effect the other way counts as inactive or inconclusive.

Chain of Cytochrome P450 3A4 (Homo sapiens) (P08684 whole entry, looked up): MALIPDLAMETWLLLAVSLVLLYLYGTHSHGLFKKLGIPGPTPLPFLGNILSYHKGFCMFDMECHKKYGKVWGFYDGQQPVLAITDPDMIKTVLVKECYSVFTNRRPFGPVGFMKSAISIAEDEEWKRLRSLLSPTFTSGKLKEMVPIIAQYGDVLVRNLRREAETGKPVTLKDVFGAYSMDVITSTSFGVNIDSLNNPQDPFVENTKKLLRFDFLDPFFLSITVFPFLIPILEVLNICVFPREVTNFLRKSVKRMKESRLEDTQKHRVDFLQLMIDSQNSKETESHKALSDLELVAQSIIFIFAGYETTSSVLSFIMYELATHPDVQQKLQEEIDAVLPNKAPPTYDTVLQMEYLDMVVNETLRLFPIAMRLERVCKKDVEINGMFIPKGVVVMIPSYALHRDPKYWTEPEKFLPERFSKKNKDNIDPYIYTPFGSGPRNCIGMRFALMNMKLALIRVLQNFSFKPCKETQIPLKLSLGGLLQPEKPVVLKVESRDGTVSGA
Chain of Tumor necrosis factor (Homo sapiens) (P01375 whole entry, looked up): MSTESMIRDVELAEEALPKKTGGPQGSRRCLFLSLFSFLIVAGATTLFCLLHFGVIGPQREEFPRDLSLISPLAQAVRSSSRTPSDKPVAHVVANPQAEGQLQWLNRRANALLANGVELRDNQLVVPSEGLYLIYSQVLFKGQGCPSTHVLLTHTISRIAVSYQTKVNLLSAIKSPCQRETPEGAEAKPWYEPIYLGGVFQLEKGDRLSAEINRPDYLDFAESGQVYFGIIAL

Take `CCSC(=O)N1CCCCCC1`: the Potency entry in experiment [1], in experiment [2], in [4], in [5], in [6] and in experiment [7] was “inactive” throughout. Moreover, the Potency entry in experiment [8], in experiment [9], in experiment [10], in experiment [11], in [12] and in [13] was “inactive” throughout. The Potency entry in experiment [14], in experiment [15] and in [20] was “inactive” throughout. In addition, the compound was called inactive in experiment [3] and in [19]. Besides, the max response in experiment [16] is -15.2% and -3.96%; in [17], -11.6% and -2.5%; in experiment [18] it was -8.27% (inactive) and -1.48% (inactive).

As for `Cc1cc(-c2ccc(N)c(C)c2)ccc1N`, the Potency entry in [1], in experiment [2], in experiment [5], in [6], in experiment [7] and in experiment [8] was “inactive” throughout. The Potency entry in experiment [9], in [10], in [11], in [12], in experiment [13] and in experiment [14] was “inactive” in each case. Besides, the Potency result in experiment [15] and in experiment [20] was “inactive” in each case. Besides, the outcome in experiment [3] was inactive. In addition, the max response in [16] was -4.96% and -4.31%; in [17], -15.7% and -12.6% and -3.84%; in experiment [18], -5.08% (inactive) and -3.85% (inactive) and -31.9% (inactive).

Take `CCCCC(=O)Cl`: the Potency entry in experiment [1], in experiment [2], in [4], in experiment [5], in experiment [6] and in [7] was “inactive” throughout. Further, the Potency result in experiment [8], in [9], in experiment [10], in experiment [11], in [12] and in [13] was “inactive” in each case. Also, the Potency result in experiment [14], in [15] and in experiment [20] was “inactive” throughout. Besides, the outcome in experiment [3] and in experiment [19] was inactive. For the same compound, the results for the max response in experiment [16], in experiment [17] and in experiment [18] were -18.9%, -10.8% and -9.41% (inactive), respectively.

`CCOP(=S)(OCC)Oc1nc(Cl)c(Cl)cc1Cl`: the Potency result in experiment [1], in [2], in [5], in [6], in experiment [7] and in experiment [8] was “inactive” each time. Moreover, the Potency result in [9], in experiment [10], in [11], in experiment [12], in [13] and in [14] was “inactive” in each case. Moreover, the Potency result in experiment [15] and in [20] was “inactive” in each case. The outcome in experiment [3] and in experiment [19] was inactive. In addition, the Potency in [4] was 5.01 µM (active). Further, the max response in [16] is -1.15%; in [17] it was -8.45% [middle of 4 runs].

Turning to `Cc1ccc2c(c1N)C(=O)c1ccccc1C2=O`, the Potency entry in experiment [2], in [5], in experiment [6], in experiment [7], in [8] and in [9] was “inactive” in each case. The Potency entry in experiment [10], in [11], in [12], in [13], in experiment [14] and in experiment [15] was “inactive” throughout. Further, the outcome in [3] was inactive. The Potency in experiment [4] is 5.01 µM (active). The max response was -11.3% and 17.2% in [16]; -0.33% and -4.6% in [17]; 9.57% (inactive) and -23.7% (inactive) in experiment [18].

Turning to `N#CCCCCC#N`, the Potency result in [1], in experiment [2], in experiment [4], in experiment [5], in experiment [6] and in experiment [7] was “inactive” in each case. Further, the Potency entry in experiment [8], in experiment [9], in experiment [10], in experiment [11], in experiment [12] and in experiment [13] was “inactive” in each case. The Potency entry in experiment [14], in [15] and in [20] was “inactive” each time. Besides, the result in experiment [3] and in experiment [19] was inactive. Further, the max response was 10.4% in experiment [16], -2.9% in experiment [17] and 12.5% (inactive) in experiment [18].

As to `C=COC(C)=O`, the Potency result in experiment [1], in experiment [2], in experiment [4], in [5], in experiment [6] and in experiment [7] was “inactive” each time. Further, the Potency entry in experiment [8], in experiment [9], in experiment [10], in [11], in experiment [12] and in experiment [13] was “inactive” throughout. For the same compound, the Potency entry in [14], in [15] and in experiment [20] was “inactive” throughout. Besides, the compound was called inactive in [3] and in [19]. Further, the max response was -12.6% in experiment [16], -12.3% in experiment [17] and -3.99% (inactive) in experiment [18].

As for `c1ccoc1`, the Potency result in experiment [1], in experiment [2], in [4], in experiment [5], in [6] and in [7] was “inactive” each time. Further, the Potency result in experiment [8], in [9], in [10], in experiment [11], in [12] and in experiment [13] was “inactive” in each case. In addition, the Potency result in experiment [14], in [15] and in experiment [20] was “inactive” each time. Besides, the call in experiment [3] and in experiment [19] was inactive. Besides, the max response in experiment [16] was -15.5%; in [17] it was 1%; in experiment [18] it was -5.23% (inactive).

For the origin of these results see PubChem BioAssay (NCATS).
